High-throughput results (PubChem BioAssay)
AI-2 QS mod: modulates the Vibrio harveyi AI-2 quorum sensing system; Vibrio harveyi JMH597 AI-2 luminescence/OD600 ratio, 9 h; hits give low values; strain lacks LuxN and CqsS sensors; 0 = neutral-control median; activity change, % at 7.5 µM; actives 0.4% (n = 300,000); AID 2094; in the data active = activity change below about -75%, passing the limit was not always enough;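 also: luminescence divided by OD600 gain over 9 h not by final OD600 alone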
ARNT TACC3 PPI: disrupts binding between human ARNT and TACC3. Q9Y6A5. AlphaScreen His-ARNT PAS-B/GST-TACC3 binding, luminescence; TACC3 fragment carries E629A point mutation. inhibition, % at 9.99 µM. actives 0.66% (n = 390,000). AID 623870;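 active = mean inhibition of replicates at least 50% and at least half of replicates each reaching 50%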;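 also: 0% = complete ARNT plus TACC3 wells and 100% = ARNT alone without TACC3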
HGIII-sPLA2 inh: Inhibits HGIII-sPLA2 liposome hydrolysis, primary screen; actives 0.56% (n = 370,000); inhibition, % at 12.2 µM; Q9NZ20; AID 743126; QFRET BODIPY PC-A2 liposome hydrolysis, fluorescence;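 active = inhibition above mean plus 3 SD of compounds lying within the high and low control bounds, cut at about 19% in these data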;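 also: 0% = median of test compound wells and 100% = no enzyme DMSO wells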
Target sequence (Q9NZ20 whole entry, looked up): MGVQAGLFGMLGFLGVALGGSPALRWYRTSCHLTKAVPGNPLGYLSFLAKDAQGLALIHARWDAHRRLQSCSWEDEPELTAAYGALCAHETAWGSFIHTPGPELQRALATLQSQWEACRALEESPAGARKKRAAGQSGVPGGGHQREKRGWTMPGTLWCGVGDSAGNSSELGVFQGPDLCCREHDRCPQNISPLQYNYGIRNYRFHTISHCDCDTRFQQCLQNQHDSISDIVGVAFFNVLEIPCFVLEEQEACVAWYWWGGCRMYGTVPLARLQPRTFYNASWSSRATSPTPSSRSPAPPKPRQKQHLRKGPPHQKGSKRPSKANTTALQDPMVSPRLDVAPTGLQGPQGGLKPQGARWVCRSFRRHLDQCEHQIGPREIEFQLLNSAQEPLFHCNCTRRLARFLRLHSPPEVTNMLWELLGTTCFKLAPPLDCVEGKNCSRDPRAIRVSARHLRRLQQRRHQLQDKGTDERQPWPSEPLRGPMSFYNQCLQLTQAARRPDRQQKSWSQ
Rin1-Abl PPI inh: blocks binding of human Rin1 to Abl; P00519+Q13671; TR-FRET Rin1/Abl binding, biochemical; inhibition, % at 7.35 µM; actives 0.4% (n = 360,000); AID 588664; in the data active = inhibition above about 5%, passing the limit was not always enough
* hit, by the source's call; ? = inconclusive; . = not tested or not shown; ! = a repeat was not active. Most compounds without a hit are left out; they make up all but 1.5% or so of the library.

SMILES | AI-2 QS mod | ARNT TACC3 PPI | HGIII-sPLA2 inh | Rin1-Abl PPI inh
CN(C)CCCNC(=O)C[C@H]1C=C[C@H](NC(=O)Cc2cccnc2)[C@H](CO)O1 | . | -7.7 | . | .
O=c1n(-c2ccccc2)c(=O)n2n1CC(COc1ccccc1)=C1[C@@H](c3ccccc3)OB(O)C[C@@H]12 | . | 9.7 | . | .
COc1ccc(Nc2nc(-c3c(C)nc4ncccn34)cs2)cc1 | . | 46.1* | 1.8 | -4.0
CS(=O)(=O)Nc1ccc2c(c1)[C@H]1C[C@@H](CC(=O)NCC(F)(F)F)O[C@H](CO)[C@H]1O2 | . | -26.1 | . | .
COc1cccc(/C=N/NC(=O)CSc2cccc3cccnc23)c1 | 14.7 | 95.9* | -7.9 | -2.5
O=C(Nc1ccc(Nc2cccnc2)cc1)c1c[nH]c2ccccc12 | . | . | 25.5* | .
O=C(CCC(=O)c1ccc(F)cc1)Nc1cc(Cl)cc(Cl)c1 | -79.1* | . | -9.5 | 0.7
C/C(=N\Nc1ccccc1)c1cc2ccccc2oc1=O | 19.9 | -2.6 | -2.1 | 0.8
C[C@H](CO)N1C[C@H](C)[C@H](CN(C)C(=O)CC2CC2)Oc2ncc(C#CC3(O)CCCC3)cc2C1=O | . | -4.4 | . | .
C[C@@H](NC(=O)C[C@H]1CC[C@@H](NC(=O)C2CCOCC2)[C@H](CO)O1)c1ccccc1 | . | -3.0 | . | .
CCN(CC)c1ccc(/C=C2\C(=O)N(c3nnc(C)c(=O)[nH]3)N=C2C)cc1 | 11.3 | 60.4* | 11.7 | 3.6
O=C(Nn1cnnc1)c1ccc([N+](=O)[O-])cc1Cl | 10.9 | -4.5 | 20.8* | 0.2
O=C(CCS(=O)(=O)c1ccc(F)cc1)Nc1nc(-c2ccccn2)cs1 | 41.4 | 59.9* | -6.0 | 2.6
CCC(CO)Oc1cc(NCc2ccccc2)c2ncn(C(C)C)c2c1 (stereo not drawn) | . | 40.6*! | -0.1 | 0.9
CC1COCC(C)N1C1=C(Cl)C(=O)c2ccccc2C1=O (stereo not drawn) | . | 30.0* | -3.1 | -2.3
CCN(CC)c1ccc(NC(=S)NC(=O)Cc2ccccc2)cc1 | 14.2 | 8.3 | 10.0 | -2.6
Nc1c(N2CCCC2)cc(Cl)c2nonc12 | -14.0 | 37.3* | . | 0.1
CO[C@@H]1CN(C)C(=O)c2cc(NC(C)=O)ccc2OC[C@H](C)N(C(=O)c2cnccn2)C[C@H]1C | . | 0.3 | . | .
O=C(Cn1cnc([N+](=O)[O-])n1)N/N=C/c1ccccc1O | ? | 75.3* | -2.3 | -0.3
c1ccc(-c2nc3ccccn3c2NC2CCCC2)nc1 | 67.2 | 63.8* | 18.2 | -1.9
O=C(Nc1ccc(N2CCN(C(=O)c3ccc(Cl)cc3)CC2)cc1)c1cccnc1 | 33.9 | -3.3 | -7.1 | -6.7
CC(=O)N(C)C[C@H]1Oc2ncc(-c3ccc(C#N)cc3)cc2C(=O)N([C@H](C)CO)C[C@H]1C | . | -6.1 | . | .
CCC(CO)Oc1cc(NCc2ccc(O)cc2)c2ncn(C(C)C)c2c1 (stereo not drawn) | . | . | -2.9 | -0.9
CCOC(=O)c1c(C)nc2sc3c(=O)n(-c4ccc(C(C)=O)cc4)cnc3c2c1-c1ccc(OC)cc1 | 4.7 | . | 0.9 | 0.5
Cc1noc(C)c1NC(=O)N(C)C[C@@H]1OCCCC[C@@H](C)Oc2ccc(NC(=O)Nc3ccc4c(c3)OCO4)cc2C(=O)N([C@@H](C)CO)C[C@H]1C | . | -6.4 | . | .
SMILES | AI-2 QS mod | ARNT TACC3 PPI | HGIII-sPLA2 inh | Rin1-Abl PPI inh
CC1(CC(=O)N/N=C/c2cc(Br)c(O)cc2O)OCCO1 | 67.6 | 75.2* | 1.5 | -1.8
CC=Cc1ccc2n(c1=O)C[C@H]1[C@H](CO)[C@@H](C(=O)NCc3ccccc3)N(Cc3cncnc3)[C@@H]21 (mixture of isomers) | . | -4.2 | . | .
C/C(=N\NC(=O)c1c[nH]c2ccccc12)c1ccccn1 | 67.8 | 76.7* | -2.4 | -4.9
O=C1C(Cl)=C(NCCN2CCOCC2)C(=O)c2ccccc21 | 12.3 | 65.9* | 1.1 | -17.4
Cc1noc(C)c1NC(=O)N(C)C[C@H]1Oc2ncc(C#CC(C)C)cc2C(=O)N([C@H](C)CO)C[C@H]1C | . | -4.9 | . | .
COc1ccc(C=NNC(=S)Nc2ccc(F)cc2)cc1OC | . | 3.6 | 22.6* | 0.4
O=C(CSc1ccc2nnc(-c3ccccn3)n2n1)NCc1ccco1 | 1.1 | 61.3* | 12.3 | -4.3
CC(=O)c1cnn(-c2cc(Oc3cccc(C)c3)ncn2)c1C | 17.4 | -5.6 | -2.7 | -1.9
COc1ccc(N2CCN(Cc3nc(N)nc(Nc4ccccc4OC)n3)CC2)cc1 | 6.0 | 49.8* | 0.7 | -2.4
O=C(O)C1Cc2ccccc2CN1S(=O)(=O)/C=C/c1ccccc1 (stereo not drawn) | 64.8 | 46.3* | -12.8 | -2.2
COc1cccc(C(=O)Nc2ccc3c(c2)C(=O)N(C)[C@@H]2CC[C@@H](CC(=O)NCc4ccccc4F)O[C@@H]2CO3)c1 | . | 13.8 | . | .
